According to PubChem BioAssay (EPA / NIEHS):
The source made the active and inactive calls. How the source made its calls: active means hit-call score of the fitted dose curve at least 0.9, where 1 is the maximum; inactive means score below 0.9.

How the values were obtained:
[1] = target: Bile acid receptor (Homo sapiens) (UniProt Q96RI1); experiment: ATG_IR1_CIS: Attagene CIS-FACTORIAL HepG2 Assay for human Nuclear Receptor Subfamily 1 Group H Member 4 (NR1H4), IR1 submotif (AID 2282946); settings: IR1 reporter transcription, actives raise or lower the signal
Method in brief: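 Readout: reporter transcript levels by RT-PCR with fluorescent capillary electrophoresis, from HepG2 cells transiently transfected with multiplexed cis-regulated reporters and dosed 24 h. Gain- or loss-of-signal fitted versus DMSO negative control.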

[2] = ATG_GRE_CIS: Attagene CIS-FACTORIAL HepG2 Assay for human Glucocorticoid Response Elements (GRE) (AID 2282947); settings: HepG2 GRE cis-reporter, Attagene multiplex mRNA; actives raise or lower the signal
Method in brief: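 Cells (HepG2) bearing transfected cis-promoter reporter transcription units were treated with chemical for 24 hours. Reporter mRNA was measured via RT-PCR with capillary electrophoresis, and activity was fitted in both directions relative to DMSO.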

[3] = ATG_ISRE_CIS: Attagene CIS-FACTORIAL HepG2 Assay for human Interferon Regulatory Factor 1 (IRF1) binding to an Interferon-Stimulated Response Element (ISRE) (AID 2282948); settings: HepG2 ISRE cis-reporter (Attagene), mRNA transcription readout; actives raise or lower the signal
Method in brief: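 Multiplexed mRNA reporter readout in human liver HepG2 cells: cis-element-driven reporters transfected, compound added for 24 h, transcripts amplified, fluorescently labelled and sized by capillary electrophoresis; curve fitting bidirectional against DMSO.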

[4] = ATG_M_32_CIS: Attagene CIS-FACTORIAL HepG2 Assay for M32 Transcription Factor (Internal Marker) (AID 2282949); settings: HepG2 Attagene cis-factorial M32 reporter, mRNA; actives raise or lower the signal;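 further: background control marker of the multiplexed CIS panel rather than a real target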
Method in brief: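 HepG2 human liver cells transiently transfected with cis-promoter-driven multiple reporter transcription units, dosed 24 h. Reporter mRNA quantified by RT-PCR, FAM-labelled primer extension, HpaI digest and capillary electrophoresis; bidirectional fit versus DMSO baseline.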

[5] = ATG_M_06_CIS: Attagene CIS-FACTORIAL HepG2 Assay for M06 Transcription Factor (Internal Marker) (AID 2282950); settings: HepG2 Attagene CIS-FACTORIAL M06 internal marker reporter; actives raise or lower the signal
Method in brief: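 Internal background marker within multiplexed cis-reporter HepG2 system. Cells transiently transfected, dosed 24 h; reporter mRNA measured by RT-PCR, HpaI digestion and capillary electrophoresis. Bidirectional fit relative to DMSO.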

[6] = target: Hypoxia-inducible factor 1-alpha (Homo sapiens) (UniProt Q16665); experiment: ATG_HIF1a_CIS: Attagene CIS-FACTORIAL HepG2 Assay for human Hypoxia Inducible Factor 1 (HIF1A) (AID 2282951); settings: HepG2 Attagene cis-factorial HIF1a reporter transcription; actives raise or lower the signal
Method in brief: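 HepG2 cells transiently transfected with multiplexed cis-promoter reporter units; reporter mRNA read 24 h after dosing by RT-PCR, 6-FAM primer-extension labelling, HpaI digestion and capillary electrophoresis. Bidirectional fit versus DMSO baseline.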

[7] = target: Hepatocyte nuclear factor 6 (Homo sapiens) (UniProt Q9UBC0); experiment: ATG_HNF6_CIS: Attagene CIS-FACTORIAL HepG2 Assay for human Hepatocyte Nuclear Factor 6 (HNF6) (AID 2282952); settings: HepG2 Attagene cis-factorial HNF6 reporter transcription; actives raise or lower the signal
Method in brief: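 First, HepG2 cells were transfected with the multiplexed cis reporter library and dosed with chemical for 24 h. Next, RNA was reverse-transcribed, PCR-amplified and fluorescently labelled. Finally, HpaI-digested fragments were read by capillary electrophoresis.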

[8] = target: Heat shock factor protein 1 (Homo sapiens) (UniProt Q00613); experiment: ATG_HSE_CIS: Attagene CIS-FACTORIAL HepG2 Assay for human Heat Shock Transcription Factor 1 (HSE) (AID 2282953); settings: HepG2 HSE cis-reporter, Attagene RNA transcription; actives raise or lower the signal
Method in brief: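 HepG2 cells transfected with cis-promoter reporter units sensing endogenous transcription factor activity; reporter mRNA quantified 24 h post-dose by RT-PCR and capillary electrophoresis of 6-FAM-labelled products. Bidirectional fitting against DMSO.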

[9] = ATG_MRE_CIS: Attagene CIS-FACTORIAL HepG2 Assay for human Metal Responsive Element (MRE) (AID 2282954); settings: HepG2 MRE cis-reporter transcription, Attagene multiplex; actives raise or lower the signal
Method in brief: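 Cells were transfected with cis-promoter reporter transcription units, then dosed for 24 h. RNA was reverse-transcribed, amplified, fluorescently labelled and resolved by capillary electrophoresis, and activity was fitted in both directions relative to DMSO.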

[10] = ATG_PBREM_CIS: Attagene CIS-FACTORIAL HepG2 Assay for human Phenobarbital-responsive Enhancer Module (PBREM) (AID 2282955); settings: HepG2 PBREM cis-reporter, Attagene multiplexed transcription; actives raise or lower the signal
Method in brief: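 HepG2 cells transiently transfected with multiple cis-regulated reporter transcription units; endogenous factor activity at the PBREM element measured as reporter mRNA 24 h after dosing, via RT-PCR and capillary electrophoresis of fluorescent fragments; bidirectional fitting versus DMSO.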

[11] = target: Paired box protein Pax-6 (Homo sapiens) (UniProt P26367); experiment: ATG_Pax6_CIS: Attagene CIS-FACTORIAL HepG2 Assay for human Paired Box 6 (PAX6) (AID 2282956); settings: HepG2 CIS-FACTORIAL PAX6 reporter transcription, RNA readout; actives raise or lower the signal
Method in brief: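 Fluorescent RT-PCR products separated by capillary electrophoresis report PAX6-linked promoter mRNA in HepG2 cells 24 h post-dose. Curves fitted bidirectionally, DMSO as negative control.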

[12] = ATG_PXRE_CIS: Attagene CIS-FACTORIAL HepG2 Assay for human Pregnane X Receptor Element (PXRE) (AID 2282957); settings: HepG2 Attagene CIS-FACTORIAL PXRE reporter, mRNA; actives raise or lower the signal
Method in brief: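 After a 24 h chemical incubation, total RNA from transfected HepG2 cells was reverse-transcribed and reporter cDNA amplified, FAM-labeled, HpaI-digested and sized by capillary electrophoresis. DMSO served as baseline for bidirectional curve fitting.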

[13] = ATG_PPRE_CIS: Attagene CIS-FACTORIAL HepG2 Assay for human Peroxisome Proliferator-activated Response Element (PPRE) (AID 2282958); settings: HepG2 PPRE cis-element reporter, Attagene transcription factor profiling; actives raise or lower the signal
Method in brief: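 HepG2 cells transiently transfected with multiplexed cis-element reporter units measure endogenous transcription factor activity. After 24 h compound exposure, reporter mRNA is quantified by RT-PCR, 6-FAM labeling, HpaI digestion and capillary electrophoresis; bidirectional fits are made against DMSO baseline.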

[14] = ATG_RORE_CIS: Attagene CIS-FACTORIAL HepG2 Assay for human RAR-related Orphan Receptor Element (RORE) (AID 2282959); settings: HepG2 Attagene cis-factorial RORE reporter, mRNA; actives raise or lower the signal
Method in brief: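 HepG2 cells transiently transfected with multiple cis-element reporter transcription units, exposed to chemical for 24 h. Reporter mRNA quantified by RT-PCR, 6-FAM primer-extension labeling, HpaI digestion and capillary electrophoresis; bidirectional fit versus DMSO baseline.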

[15] = ATG_Sox_CIS: Attagene CIS-FACTORIAL HepG2 Assay for human SRY-box transcription factor (SOX) (AID 2282960); settings: HepG2 Attagene cis-factorial SOX reporter, mRNA; actives raise or lower the signal
Method in brief: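 HepG2 cells transiently transfected with cis-element-driven multiple reporter transcription units, dosed 24 h; reporter mRNA measured by RT-PCR, FAM labelling, HpaI digestion and capillary electrophoresis. Bidirectional fit versus DMSO baseline.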

[16] = target: Transcription factor Sp1 (Homo sapiens) (UniProt P08047); experiment: ATG_Sp1_CIS: Attagene CIS-FACTORIAL HepG2 Assay for human Specificity Protein 1 (Sp1) (AID 2282961); settings: HepG2 Sp1 cis-reporter transcription, actives raise or lower the signal
Method in brief: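 HepG2 cells transiently transfected with multiple reporter transcription units driven by cis-regulatory elements; Sp1-responsive reporter mRNA measured 24 h after dosing by RT-PCR and capillary electrophoresis fluorescence, fitted bidirectionally against DMSO baseline.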

[17] = ATG_SREBP_CIS: Attagene CIS-FACTORIAL HepG2 Assay for human Sterol Regulatory Element Binding (SREBP) (AID 2282962); settings: HepG2 Attagene cis-factorial SREBP reporter, mRNA; actives raise or lower the signal
Method in brief: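 Endogenous factor activity is measured in HepG2 through multiplexed reporter units under cis-element control. Following a 24 h incubation, reporter transcripts are reverse-transcribed, PCR-amplified and sized by capillary electrophoresis; activity is fitted in both directions relative to DMSO.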

[18] = target: Signal transducer and activator of transcription 3 (Homo sapiens) (UniProt P40763); experiment: ATG_STAT3_CIS: Attagene CIS-FACTORIAL HepG2 Assay for human Signal Transducer and Activator of Transcription 3 (STAT3) (AID 2282963); settings: HepG2, Attagene cis-factorial STAT3 reporter transcription; actives raise or lower the signal
Method in brief: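 HepG2, MRTU-transfected, 24 h dosing. RNA → RT → PCR → FAM label → HpaI → CE. Bidirectional fit vs DMSO.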

[19] = ATG_TA_CIS: Attagene CIS-FACTORIAL HepG2 Assay for human TA Basal Promoter (AID 2282964); settings: HepG2 Attagene CIS-factorial TA basal promoter reporter; actives raise or lower the signal
Method in brief: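 HepG2 cells transiently transfected with multiple reporter units under cis promoter elements, reporting endogenous transcription factor activity; this endpoint tracks the TA basal promoter as background control. Reporter mRNA after 24 h dosing measured by RT-PCR/capillary electrophoresis; bidirectional fits versus DMSO.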

[20] = ATG_TCF_b_cat_CIS: Attagene CIS-FACTORIAL HepG2 Assay for human T-Cell-Factor with beta-catenin (TCF/b-cat) (AID 2282965); settings: HepG2 TCF/beta-catenin cis-reporter transcription, actives raise or lower the signal
Method in brief: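 In this cis-format system, transfected HepG2 cells report endogenous transcription factor activity. Readout after 24 h exposure is reporter transcript abundance from RT-PCR and capillary electrophoresis, analysed for gain or loss of signal versus DMSO.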

Measured: outcome

Bile acid receptor (Homo sapiens), sequence (Q96RI1 whole entry, looked up): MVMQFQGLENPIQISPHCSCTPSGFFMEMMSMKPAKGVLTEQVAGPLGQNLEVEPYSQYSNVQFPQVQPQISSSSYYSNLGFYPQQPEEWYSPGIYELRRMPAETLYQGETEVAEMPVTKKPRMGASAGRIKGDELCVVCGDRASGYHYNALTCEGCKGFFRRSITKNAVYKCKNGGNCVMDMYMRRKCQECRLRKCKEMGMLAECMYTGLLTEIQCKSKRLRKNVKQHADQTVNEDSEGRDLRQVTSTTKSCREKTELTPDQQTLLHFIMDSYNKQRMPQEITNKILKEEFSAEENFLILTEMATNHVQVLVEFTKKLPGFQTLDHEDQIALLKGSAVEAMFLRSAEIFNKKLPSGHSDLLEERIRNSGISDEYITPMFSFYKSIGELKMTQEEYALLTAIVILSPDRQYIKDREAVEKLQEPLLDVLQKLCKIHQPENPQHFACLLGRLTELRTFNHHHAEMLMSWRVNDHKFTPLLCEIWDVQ
Transcription factor Sp1 (Homo sapiens), sequence (P08047 whole entry, looked up): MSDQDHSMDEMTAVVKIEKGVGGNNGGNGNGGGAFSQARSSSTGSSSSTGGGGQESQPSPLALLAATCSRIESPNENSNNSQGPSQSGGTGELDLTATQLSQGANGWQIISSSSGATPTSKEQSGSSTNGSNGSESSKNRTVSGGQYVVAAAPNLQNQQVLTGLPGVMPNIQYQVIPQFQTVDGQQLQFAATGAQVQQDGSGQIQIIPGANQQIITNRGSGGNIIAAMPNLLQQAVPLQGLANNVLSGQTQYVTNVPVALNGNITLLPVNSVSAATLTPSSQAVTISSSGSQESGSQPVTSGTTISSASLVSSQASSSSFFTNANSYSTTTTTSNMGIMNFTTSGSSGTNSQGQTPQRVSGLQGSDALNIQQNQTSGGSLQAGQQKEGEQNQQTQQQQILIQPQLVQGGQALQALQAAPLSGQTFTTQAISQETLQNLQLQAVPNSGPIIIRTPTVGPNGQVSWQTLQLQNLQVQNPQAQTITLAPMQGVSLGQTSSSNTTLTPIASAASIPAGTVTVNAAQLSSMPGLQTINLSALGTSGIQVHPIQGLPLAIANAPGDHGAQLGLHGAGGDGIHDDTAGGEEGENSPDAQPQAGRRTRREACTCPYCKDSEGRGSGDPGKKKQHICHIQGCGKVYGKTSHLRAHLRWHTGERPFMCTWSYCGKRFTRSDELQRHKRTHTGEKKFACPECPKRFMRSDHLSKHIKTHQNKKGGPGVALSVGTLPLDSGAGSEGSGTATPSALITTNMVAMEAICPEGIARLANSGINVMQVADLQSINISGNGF
Signal transducer and activator of transcription 3 (Homo sapiens), sequence (P40763 whole entry, looked up): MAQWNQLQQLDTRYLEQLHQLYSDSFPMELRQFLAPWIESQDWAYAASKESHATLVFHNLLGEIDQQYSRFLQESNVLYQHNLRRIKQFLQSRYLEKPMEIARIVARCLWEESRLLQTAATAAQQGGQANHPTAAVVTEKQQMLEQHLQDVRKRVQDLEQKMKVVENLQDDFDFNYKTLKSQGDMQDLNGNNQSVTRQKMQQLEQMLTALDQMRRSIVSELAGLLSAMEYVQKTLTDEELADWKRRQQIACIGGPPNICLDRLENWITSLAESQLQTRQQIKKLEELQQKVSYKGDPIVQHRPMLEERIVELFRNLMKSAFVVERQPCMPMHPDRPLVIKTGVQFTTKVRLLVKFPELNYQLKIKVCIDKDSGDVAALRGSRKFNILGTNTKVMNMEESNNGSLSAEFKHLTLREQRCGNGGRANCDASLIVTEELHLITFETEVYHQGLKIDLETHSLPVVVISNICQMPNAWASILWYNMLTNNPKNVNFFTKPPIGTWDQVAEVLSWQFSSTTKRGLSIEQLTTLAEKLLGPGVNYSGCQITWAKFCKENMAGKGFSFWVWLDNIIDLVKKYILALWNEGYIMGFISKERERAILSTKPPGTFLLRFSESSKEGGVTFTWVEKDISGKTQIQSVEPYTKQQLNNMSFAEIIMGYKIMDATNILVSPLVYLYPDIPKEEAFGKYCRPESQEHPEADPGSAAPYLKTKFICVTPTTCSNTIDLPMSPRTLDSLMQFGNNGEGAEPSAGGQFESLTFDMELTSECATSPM
Hepatocyte nuclear factor 6 (Homo sapiens), sequence (Q9UBC0 whole entry, looked up, the tested form may be a part): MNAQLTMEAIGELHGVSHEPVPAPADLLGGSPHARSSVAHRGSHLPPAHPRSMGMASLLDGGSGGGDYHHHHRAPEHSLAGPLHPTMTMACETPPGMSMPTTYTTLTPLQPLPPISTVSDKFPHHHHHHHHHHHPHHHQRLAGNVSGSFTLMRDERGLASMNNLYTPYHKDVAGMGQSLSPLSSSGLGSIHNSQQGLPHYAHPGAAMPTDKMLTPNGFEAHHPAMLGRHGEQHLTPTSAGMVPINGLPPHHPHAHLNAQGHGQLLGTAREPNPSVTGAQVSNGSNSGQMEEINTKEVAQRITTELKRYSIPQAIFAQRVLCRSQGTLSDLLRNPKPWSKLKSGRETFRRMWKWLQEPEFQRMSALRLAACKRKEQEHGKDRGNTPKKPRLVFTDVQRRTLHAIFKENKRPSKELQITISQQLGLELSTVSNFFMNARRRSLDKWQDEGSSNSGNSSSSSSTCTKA
Hypoxia-inducible factor 1-alpha (Homo sapiens), sequence (Q16665 whole entry, looked up): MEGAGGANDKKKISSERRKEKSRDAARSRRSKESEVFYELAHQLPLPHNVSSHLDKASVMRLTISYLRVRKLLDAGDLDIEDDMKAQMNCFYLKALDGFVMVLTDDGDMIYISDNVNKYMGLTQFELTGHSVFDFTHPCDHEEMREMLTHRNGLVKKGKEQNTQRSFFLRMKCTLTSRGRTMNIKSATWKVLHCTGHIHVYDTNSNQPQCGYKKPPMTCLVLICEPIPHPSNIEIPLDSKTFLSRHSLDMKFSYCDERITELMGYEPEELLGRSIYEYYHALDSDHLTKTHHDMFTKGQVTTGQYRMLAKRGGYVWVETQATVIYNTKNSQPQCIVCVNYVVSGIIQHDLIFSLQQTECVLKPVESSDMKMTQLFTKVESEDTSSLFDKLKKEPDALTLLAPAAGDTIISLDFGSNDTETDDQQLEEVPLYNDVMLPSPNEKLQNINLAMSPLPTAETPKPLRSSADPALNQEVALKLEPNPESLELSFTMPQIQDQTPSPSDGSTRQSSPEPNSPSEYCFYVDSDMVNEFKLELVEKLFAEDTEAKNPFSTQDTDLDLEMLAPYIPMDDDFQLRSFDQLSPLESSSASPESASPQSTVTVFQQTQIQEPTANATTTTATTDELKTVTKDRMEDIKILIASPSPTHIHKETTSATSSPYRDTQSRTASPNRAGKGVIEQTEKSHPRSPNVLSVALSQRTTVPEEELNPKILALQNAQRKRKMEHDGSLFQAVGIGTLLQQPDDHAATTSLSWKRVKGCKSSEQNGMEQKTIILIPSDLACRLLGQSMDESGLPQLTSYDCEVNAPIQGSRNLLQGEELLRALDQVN
Heat shock factor protein 1 (Homo sapiens), sequence (Q00613 whole entry, looked up): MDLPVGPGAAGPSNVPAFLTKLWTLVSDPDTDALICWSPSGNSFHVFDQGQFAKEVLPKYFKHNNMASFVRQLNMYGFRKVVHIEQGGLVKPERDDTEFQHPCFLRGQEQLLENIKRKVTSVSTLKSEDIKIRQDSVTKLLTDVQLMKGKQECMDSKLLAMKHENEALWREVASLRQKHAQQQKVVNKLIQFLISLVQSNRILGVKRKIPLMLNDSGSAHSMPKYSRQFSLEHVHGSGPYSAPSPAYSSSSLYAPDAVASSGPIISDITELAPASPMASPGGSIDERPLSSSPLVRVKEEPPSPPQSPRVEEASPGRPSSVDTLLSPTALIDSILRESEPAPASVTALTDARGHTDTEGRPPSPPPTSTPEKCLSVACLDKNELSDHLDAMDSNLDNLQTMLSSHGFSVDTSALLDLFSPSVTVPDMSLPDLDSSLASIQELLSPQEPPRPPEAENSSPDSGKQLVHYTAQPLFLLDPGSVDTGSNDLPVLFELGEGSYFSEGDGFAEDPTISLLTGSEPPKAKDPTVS
Paired box protein Pax-6 (Homo sapiens), sequence (P26367 whole entry, looked up): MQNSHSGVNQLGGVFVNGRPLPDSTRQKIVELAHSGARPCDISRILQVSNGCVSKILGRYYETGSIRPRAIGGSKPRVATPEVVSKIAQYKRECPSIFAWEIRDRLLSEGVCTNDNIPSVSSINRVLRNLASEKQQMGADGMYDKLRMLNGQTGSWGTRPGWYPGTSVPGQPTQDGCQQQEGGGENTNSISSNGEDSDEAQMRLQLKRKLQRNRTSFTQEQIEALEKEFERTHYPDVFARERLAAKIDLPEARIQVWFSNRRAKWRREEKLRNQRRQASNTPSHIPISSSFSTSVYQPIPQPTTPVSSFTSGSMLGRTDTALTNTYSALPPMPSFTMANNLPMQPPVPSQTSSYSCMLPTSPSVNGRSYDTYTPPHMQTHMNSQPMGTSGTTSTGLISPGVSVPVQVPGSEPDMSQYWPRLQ

C=CC(C)(C)O
inactive: all assays above

CC(C)(N)CO
inactive: all assays above

CC(CC(C)(C)C)CC(C)(C)CC(C)(C)C (centres undefined)
not listed: [17]
inactive: all other assays above
